# Compound activity deposited in PubChem by National Center for Advancing Translational Sciences (NCATS).
# PTAP TSG101 blk: blocks PTAP/TSG101 interaction to inhibit HIV-1 budding; Q99816; Fluorescence polarization, FITC-PTAP peptide / Tsg101 binding; Potency, µM (top dose mostly 115 µM), for the others: top-dose activity change, negative = inhibition, hits mostly inhibitors; 340,000 tested, under 10 active; AID 493005; active = well fitted inhibition curve with a large enough effect in the main read-out, with a control signal flat, not every such curve was filed as active; inconclusive = small, poorly fitted or top-dose-only effect, or effect the other way, or a change in a side signal; inactive = no such curve, though single readings can be large or run the other way; also: potency is read from the fitted curve at half-maximal effect; % of control where 0% means no effect
# Target sequence (Q99816 whole entry, looked up): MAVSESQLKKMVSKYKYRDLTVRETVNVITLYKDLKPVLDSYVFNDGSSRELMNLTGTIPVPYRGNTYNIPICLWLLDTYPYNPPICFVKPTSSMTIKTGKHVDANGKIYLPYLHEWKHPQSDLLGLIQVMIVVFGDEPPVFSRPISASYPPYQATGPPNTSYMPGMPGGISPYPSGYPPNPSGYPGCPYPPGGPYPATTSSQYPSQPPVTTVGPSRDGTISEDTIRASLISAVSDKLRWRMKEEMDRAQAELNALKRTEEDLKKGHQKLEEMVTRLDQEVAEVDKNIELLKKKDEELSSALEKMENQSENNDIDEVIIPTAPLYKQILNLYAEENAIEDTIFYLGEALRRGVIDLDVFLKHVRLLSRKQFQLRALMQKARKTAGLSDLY
#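 Fluorescence polarization binding of Tsg101 binding domain (10 uM final) to FITC-labeled PTAP peptide (50 nM final) in HEPES pH 7.5 buffer with NaCl, Tween 20, EDTA, TCEP. Compounds added before peptide; binding 20 min at RT.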
# TRHR enhancer-1: allosterically enhances the human TRH receptor; TRHR cells, fluo-8 calcium fluorescence, EC20 TRH enhancement; enhancement, % at 2 µM; 360,000 compounds, 0.66% hits; in the data active = enhancement above about 30%; also: 0% is about no effect
# Target sequence (P34981 whole entry, looked up): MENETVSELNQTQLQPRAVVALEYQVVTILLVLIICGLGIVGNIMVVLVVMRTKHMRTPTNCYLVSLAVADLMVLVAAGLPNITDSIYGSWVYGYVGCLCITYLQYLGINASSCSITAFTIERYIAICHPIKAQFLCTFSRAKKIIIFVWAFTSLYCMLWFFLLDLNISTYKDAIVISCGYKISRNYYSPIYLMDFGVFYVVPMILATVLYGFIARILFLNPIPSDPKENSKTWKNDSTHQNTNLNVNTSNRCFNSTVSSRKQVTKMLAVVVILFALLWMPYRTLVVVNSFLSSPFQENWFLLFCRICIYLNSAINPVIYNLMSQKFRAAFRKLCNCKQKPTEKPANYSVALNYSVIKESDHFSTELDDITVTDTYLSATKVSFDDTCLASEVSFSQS
#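 TRHR-expressing cells loaded with fluo-8 calcium dye were read kinetically (ex 480/em 530) during compound addition, then stimulated with an EC20 of TRH (10 nM final). Enhancement of the Gq-mediated intracellular calcium response was scored.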
# TRHR agonist-1: agonists of human TRH receptor; 360,000 compounds, 0.18% hits; TRHR cells, calcium flux fluo-8, FDSS agonist mode; P34981; activation, % at 2 µM; in the data active = activation above about 30%; also: 0% is about no effect
#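 TRHR-expressing cells, plated overnight in medium with 10% serum, were loaded with fluo-8 calcium dye at room temperature. After a 10 s baseline, library compound was pin-added and calcium release was recorded kinetically (ex 480/em 530) as agonist response.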
# TRPML1 agonist: activates the human TRPML1 channel; Q9GZU1; TRPML1-expressing cells, Ca2+ dye fluorescence, FDSS; activation, % (test concentration not listed); 410,000 compounds, 0.12% hits; AID 624414; in the data active = activation above about 50%; inconclusive = mostly about 30% to 49%; also: 0% is about no effect
#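 Kinetic FDSS Ca2+ read in Tet-induced TRPML1-DL cells (ABD Ca8 dye plus quencher, 45-90 min RT loading): baseline, then compound, then 110 s agonist window; EC80 agonist 54-4 at 4uM final added afterwards for a 110 s antagonist window.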
# TRPML1 inh: inhibitors of human TRPML1 channel; Q9GZU1; TRPML1-inducible cells, Ca2+ dye fluorescence, FDSS; active compounds read low; inhibition of EC80 agonist-evoked calcium signal; activity change, negative = inhibition, % (test concentration not listed); 390,000 compounds, 0.02% hits; AID 624415; in the data active = activity change below about -50%; inconclusive = between about -30% and that limit;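 also: stimulus is agonist 54-4 at its EC80 concentration; % is scaled to controls: 0 for no effect and ±100 for the full control effect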
#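 Tet-induced TRPML1-DL cells loaded with Ca8 no-wash calcium dye were read kinetically on FDSS. Compound addition was followed by EC80 agonist 54-4 (4 uM final); inhibition was read over 110 s.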
# TRHR enhancer-2: human TRH receptor allosteric enhancement confirmation; shares compounds with TRHR enhancer-1; TRH receptor cell assay, enhancer confirmation qHTS; activity change, negative = inhibition, % at 46.1 µM; 970 tested, under 10 active; AID 493076;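 also: compound effect scored on response to added TRH at EC20 of 10 nM; 0% is about no effect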
# TRHR agonist-2: confirmation of human TRH receptor agonists. shares compounds with TRHR enhancer-1. TRHR-expressing cells, agonist activation read-out. Potency, µM (highest dose often 46.1 µM), for inactives: at the highest dose activation, actives largely listed as activators. 970 compounds, 8% hits; also: potency is read from the fitted curve at half-maximal effect; 0% is about no effect; nearly all actives have a fitted effect of over 75% in size
# * = called active by the depositor; ? = inconclusive; nt = no result given; ! = not confirmed by another sample. Only some compounds are listed: those with a hit (about 0.81% of all), similar ones and a draw of the others. Unless noted, calls follow the shape of the dose curve; as a rule, active = well fitted curve in the direction sought with a large enough effect; inconclusive = small, poorly fitted or top-dose-only effect, or another doubt; inactive = no such curve, though single readings can be large; an effect the other way counts as inactive or inconclusive.
SMILES,PTAP TSG101 blk,TRHR enhancer-1,TRHR agonist-1,TRPML1 agonist,TRPML1 inh,others
CC(C)(CNC(=O)c1ccc(S(=O)(=O)Nc2cccc(C(F)(F)F)c2)cc1)N1CCOCC1,-2.5%,34.8*,1.7,1.9,-10.6,
O=C(Nc1ccccn1)N1CCOCC1,-2.5%,47.9*,0.3,-0.4,-4.0,TRHR enhancer-2=-1.8;TRHR agonist-2=-0.6%
O=Cc1ccc(I)cc1,nt,nt,nt,0.1,nt,
CN(C)c1ccc(C(C(=O)NCC2CCCO2)N(C(=O)c2snc(C(N)=O)c2N)c2ccc3c(c2)OCO3)cc1 (configuration not stated),-5.4%,53.5*,-0.7,0.6,-3.1,TRHR enhancer-2=-3.8;TRHR agonist-2=-0.3%
Nc1cccc2c1C(=O)N(C(=O)/C=C/c1cccc(Br)c1)C2=O,-3.6%,1.3,-1.5,0.0,6.0,
COC(=O)C1=NN(C(=O)c2ccc(Cl)cc2)C(O)(c2ccccc2)C1 (configuration not stated),-8.4%,-5.8,46.5*,7.0,-0.1,TRHR enhancer-2=-6.9;TRHR agonist-2=18.4µM*
CCNc1nc(C#N)nc2c1ncn2-c1cccc(Cl)c1,nt,0.5,0.0,nt,nt,
Cc1ccc(C)c(N2CCN(C(=O)C3CCN(C(=O)c4cc5sccc5n4C)CC3)CC2)c1,nt,1.2,0.0,1.0,4.6,
COc1ccc(Br)cc1C1NC(c2ccc3c(c2)OCO3)=CC(c2ccccc2O)N1 (configuration not stated),nt,nt,nt,-0.2,nt,
C[N+](C)(CCCCCI)c1ccc(/C=C/c2nc3ccccc3s2)cc1,nt,nt,nt,3.7,nt,
CCC1(C)Cc2c(sc3c2c(=O)n(C)c2nnc(SCCc4ccccc4)n32)CO1 (configuration not stated),-0.8%,65.2*,0.2,0.1,-12.9,TRHR enhancer-2=-9.2;TRHR agonist-2=0.4%
CN1C(=O)Cc2cc([S+](=O)([O-])N3CCN([S+](=O)([O-])c4c(F)cccc4F)CC3)ccc21,nt,-1.9,1.3,nt,nt,
COc1cc(C2C(C#N)=C(N)Oc3cc(N(C)C)ccc32)cc2c1OCO2 (configuration not stated),6.9%,2.0,44.7*,0.7,-12.8,TRHR enhancer-2=2.8;TRHR agonist-2=?
COc1ccc(CNCc2cccc3ccccc23)cc1,-1.6%,51.9*,1.1,0.5,54.8,TRHR enhancer-2=?;TRHR agonist-2=?
CCCCCn1c(CN2CC(C)OC(C)C2)nc2c1c(=O)n(C)c(=O)n2C (configuration not stated),-4.6%,42.2*,0.1,0.1,-14.8,TRHR enhancer-2=8.8;TRHR agonist-2=0.5%
CC(C)NS(=O)(=O)c1ccc(OCC(=O)Nc2cccc(F)c2)cc1,-0.2%,32.1*,-1.0,1.3,5.1,
[O-][N+]12CCCc3cccc(c31)CCC2,nt,nt,nt,2.9,nt,
COc1ccccc1NC(=O)C1CCCN(c2ncnc3c2nc2n3CCCCC2)C1 (configuration not stated),-1.5%,0.7,-1.1,1.2,-11.4,
Cc1c(/C=N/O)c2ccccn2c1C=O,-4.8%,60.1*,0.2,1.7,16.6,TRHR enhancer-2=0.0;TRHR agonist-2=0.9%
CCCC(=O)N(C)c1ccc(/C=C2\C=Cc3ccccc32)cc1,nt,nt,nt,-0.7,nt,
Cc1ccc(C(=O)n2nc(C)c(S(=O)(=O)N3CCCCCC3)c2C)cc1C,nt,34.9*,0.1,0.8,0.0,
COc1ccc(Nc2nc3ccccc3nc2NS(=O)(=O)c2ccc(C)cc2)c(OC)c1,nt,4.5,-0.8,2.8,-20.2,
O=C(NCCc1ccccc1)C1CCCN1S(=O)(=O)c1cccc2nsnc12 (configuration not stated),0.8%,-2.4,-0.3,-0.5,-9.9,
CS(=O)(=O)c1ccccc1NC(=O)COc1ccccc1C(=O)Nc1ccccc1,nt,nt,nt,-0.5,nt,
NC(=O)c1c(NC(=O)c2ccccc2Cl)sc2c1CCC2,-0.1%,35.7*,0.1,0.1,-5.7,
SMILES,PTAP TSG101 blk,TRHR enhancer-1,TRHR agonist-1,TRPML1 agonist,TRPML1 inh,others
Cc1cccc(N(C(=O)c2snc(C(N)=O)c2N)C(C(=O)NC2CCCC2)c2ccncc2)c1 (configuration not stated),0.4%,42.4*,0.0,-0.2,-7.3,TRHR enhancer-2=-1.2;TRHR agonist-2=-0.5%
Cc1cc(C)n(CC(C)Nc2nc3nonc3nc2N2CCCCC2)n1 (configuration not stated),0.3%,-5.3,-0.5,-0.6,-18.5,
Cc1ccc(N2CC(=O)N(NC(=O)c3sc4nc(C)cc(C)c4c3N)CC2=O)cc1,-12.1%,37.5*,0.3,0.9,-13.3,
Cn1c(=O)n(-c2ccc(C(C)(C)C#N)cc2)c2c3cc(-c4cnc5ccccc5c4)ccc3ncc21,nt,nt,nt,-0.6,nt,
O=C(Cc1ccc(OCc2ccccn2)cc1)NO,nt,nt,nt,-0.4,nt,
CCc1ccccc1N(CC(=O)N/N=C/c1ccc(OC(=O)OC)c(OC)c1)S(C)(=O)=O,-6.4%,-3.6,43.2*,-0.5,4.6,TRHR enhancer-2=3.8;TRHR agonist-2=0.8%
CCOc1ccc(C(=O)Nc2cc(S(=O)(=O)Nc3ccccc3Cl)ccc2N2CCOCC2)cc1,-0.9%,40.1*,-1.2,0.3,-14.8,
O=C(C1=C[C@@H](c2csc3ccccc23)C[C@@H](OCc2ccc(CO)cc2)O1)N1CCN(Cc2ccccc2)CC1,7.2%,30.5*,1.0,0.5,-5.9,
O=C(C[N+]1(CCO)CCOCC1)c1ccc2ccccc2c1,nt,nt,nt,0.5,nt,
Cc1cc(/C=C/c2ccnc3ccccc23)ccc1N,nt,nt,nt,27.4,nt,
O=C(C[N+]1(CC(O)c2ccccc2)CCCCC1)c1ccccc1 (configuration not stated),nt,nt,nt,0.0,nt,
O=[S+]([O-])(c1ccc2c(c1)OCCO2)N1CCN([S+](=O)([O-])c2ccc(F)cc2Br)CC1,nt,-2.5,-0.1,nt,nt,
O=C(COc1ncnc2ccccc12)Nc1ccc(S(=O)(=O)N2CCOCC2)cc1,-7.2%,43.4*,0.2,0.6,3.2,TRHR enhancer-2=?;TRHR agonist-2=-0.4%
CCOc1ccc(N(Cc2nnc3n2CCCCC3)C(=O)Nc2cccc(C)c2)cc1,-1.6%,57.8*,-0.1,-0.4,44.3,TRHR enhancer-2=-5.0;TRHR agonist-2=0.5%
Cc1c(O)ccc2cc(S(=O)(=O)c3ccccc3)c(=O)oc12,0.0%,1.7,37.4*,?,4.9,TRHR enhancer-2=1.4;TRHR agonist-2=23.1µM*
Cc1ccc(O)c(NC(=S)NC(=O)Cc2ccc(Cl)cc2)c1,0.9%,-23.7,19.3,74.6*,0.7,
O=C(C[n+]1ccc2ccccc2c1)c1ccc(O)c(O)c1,nt,nt,nt,0.3,nt,
CC1(C)NC(=O)N(CC(O)Cn2nnc3ccccc32)C1=O (configuration not stated),9.5%,50.5*,0.1,6.1,20.7,TRHR enhancer-2=-1.4;TRHR agonist-2=0.4%
COC(=O)c1sc2nc(C)cc(C)c2c1N,0.0%,0.9,-1.4,-0.5,6.7,
O=C(COC(=O)c1cc(Cl)ccc1[N+](=O)[O-])NCc1ccc(Cl)cc1Cl,1.0%,39.0*,0.1,2.4,-17.4,
Clc1cccc(Cl)c1CSc1nnc(-c2ccncc2)s1,-3.9%,2.5,25.5,7.1,2.9,TRHR enhancer-2=0.0;TRHR agonist-2=?
CCOC(=O)Cn1c(=O)c(F)cn(Cc2ccc(OC)c([N+](=O)[O-])c2)c1=O,-0.8%,66.6*,0.6,-0.9,-15.6,TRHR enhancer-2=-2.7;TRHR agonist-2=-0.7%
c1ncc2snnc2n1,nt,nt,nt,0.4,nt,
CCOC(=O)C1CCN(C(=O)Cn2cc(C(=O)C3CC3)c3ccccc32)CC1,-4.0%,2.4,-0.3,-0.4,3.0,
COC(=O)c1nnn(CC(=O)NC(=O)Nc2cccc(C)c2C)c1C(=O)OC,0.6%,0.7,2.2,1.4,9.8,
CN(C(=O)COc1cc(C(F)(F)F)nn1C)c1ccccc1,-3.5%,35.3*,0.3,0.0,-13.0,
